Screens (PubChem BioAssay)
D2 ag-1: HTS Assay for Allosteric Agonists of the Human D2 Dopamine Receptor: Primary Screen for Agonists; AID 485358, 2010; HEK293 T-REx D2 cells, calcium flux agonist mode; D(2) dopamine receptor (Homo sapiens), P14416; activation, % at 2 µM; actives 0.53% (n = 340,000);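 active = activation over 3 SD above normal in the single-dose calcium agonist read, cut at about 30% in these data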
Target sequence (P14416 whole entry, looked up): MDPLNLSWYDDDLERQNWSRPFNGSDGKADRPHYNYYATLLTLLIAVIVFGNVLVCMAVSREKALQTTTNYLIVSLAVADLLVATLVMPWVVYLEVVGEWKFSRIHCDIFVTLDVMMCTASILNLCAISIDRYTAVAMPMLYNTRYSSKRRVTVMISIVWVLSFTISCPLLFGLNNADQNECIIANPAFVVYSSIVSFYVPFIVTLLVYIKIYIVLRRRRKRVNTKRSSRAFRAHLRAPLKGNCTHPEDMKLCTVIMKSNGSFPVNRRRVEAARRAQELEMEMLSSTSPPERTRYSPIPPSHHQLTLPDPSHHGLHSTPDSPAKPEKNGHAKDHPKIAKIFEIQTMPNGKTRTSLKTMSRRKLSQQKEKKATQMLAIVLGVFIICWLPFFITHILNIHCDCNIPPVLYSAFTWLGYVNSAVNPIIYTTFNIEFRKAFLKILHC
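Tetracycline-induced HEK293 Trex cells with D2 receptor force-coupled to calcium signaling, plated overnight at 30 C and loaded with no-wash calcium dye. Calcium flux read kinetically for 180 s after compound addition; responses flag agonists.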
D2 antagonist: HTS Assay for Allosteric Antagonists of the Human D2 Dopamine Receptor: Primary Screen for Antagonists; D(2) dopamine receptor (Homo sapiens), P14416; AID 485344, 2010; HEK293 TREx D2 cells, calcium flux, dopamine EC80; actives 2% (n = 340,000); inhibition, % at 10 µM; in the data active = inhibition above about 30%; inactive = below that, where a call was filed
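Measurement of antagonist activity uses fluorescent calcium dye in inducible HEK293 T-REx D2 cells: 10 s baseline, compound addition with 180 s read, EC80 dopamine addition with a further 180 s read.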
D2 PAM-1: Beta-Arrestin HTS for Positive Allosteric Modulators of the Human D2 Dopamine Receptor: Potentiators; D(2) dopamine receptor (Homo sapiens), P14416; DiscoveRx D2 beta-arrestin cells, luminescence, 90 min; 100% = 57 uM dopamine signal; potentiation, % (concentration not given with the values); actives 0.23% (n = 360,000); AID 624464, 2012; in the data active = potentiation above about 50%; inconclusive = mostly about 30% to 49%
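PathHunter D2 cells, attached overnight at 37 deg C, received compound in DMSO plus dopamine at EC20 (50 nM final) for 90 min at 37 deg C. Beta-arrestin recruitment was read as luminescence after 1 h with detection reagent at ambient temperature.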
D2 PAM-2: HTS Assay for Positive Allosteric Modulators of the Human D2 Dopamine Receptor: Primary Screen for Potentiators; D(2) dopamine receptor (Homo sapiens), P14416; HEK293 T-REx D2, calcium flux, EC20 dopamine potentiation; potentiation, % at 10 µM; actives 0.34% (n = 340,000);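 active = potentiation over 3 SD above the plate norm, cut at about 30% in these data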
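Tetracycline-induced HEK293 T-REx cells force-coupled to calcium signalling expressed D2; compounds were pin-added after a 10 s baseline, read kinetically 180 s, then an EC20 dopamine challenge followed with a further 180 s calcium read.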
D2 ag-2: Beta-Arrestin HTS for Positive Allosteric Modulators of the Human D2 Dopamine Receptor: Agonists | D(2) dopamine receptor (Homo sapiens), P14416 | actives 0.084% (n = 360,000) | activation, % (concentration not given with the values) | DiscoveRx PathHunter D2 beta-arrestin, luminescence, 90 min; 100% = 57 uM dopamine signal; in the data active = activation above about 40%; inconclusive = between about 15% and that limit
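Agonist mode: compounds alone added to overnight-plated D2 PathHunter cells for 90 min at 37 C, with 57 uM final dopamine (EC100) defining full response. Beta-arrestin recruitment detected by chemiluminescent reagent, read after 1 h at ambient temperature.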
Each line names hits and unclear results; the compound was inactive in the other large screens. Rows were chosen to be rich in hits. Some 2.4% of all compounds tested hit in one or more screens of this group.

Cc1nnc(SCC(=O)NCCN2C(=O)CSC2=O)n1-c1ccccc1	D2 antagonist 46.7
COCCN(C(=O)c1ccccc1)c1nnc(-c2cccnc2)s1	D2 antagonist 48
Cc1cccc(NC(=O)CN(C)S(=O)(=O)c2ccc3c(c2)c(=O)n(C)c(=O)n3C)c1C	none (no result: D2 antagonist, D2 PAM-1, D2 ag-2)
O=C(NCCN1CCOCC1)c1ccc([N+](=O)[O-])cc1[N+](=O)[O-]	D2 antagonist 43, D2 PAM-1 50
COc1ccc(NC(=O)CN(C)C(=O)c2ccccc2OC)cc1	none
O=C(Cc1ccc(Cl)cc1)Nc1ccc(N2CCN(C(=O)c3ccco3)CC2)cc1	D2 PAM-2 32.2
Cc1nnc(NC(=O)c2ccc(S(=O)(=O)N3CCCCCC3)cc2)o1	none
COc1cc(Br)cc(/C=N/N(CCO)C2=NS(=O)(=O)c3ccccc32)c1OC	D2 antagonist 38.0
Cc1ccc2c(c1)N(C(=O)N1CCC(C(=O)NCc3cccs3)CC1)CC(C)O2 (stereo not given)	none (no result: D2 antagonist, D2 PAM-1, D2 ag-2)
COC(=O)c1ccc(CN2CCc3ccc(NC(=O)c4ccncc4)cc3C2)cc1	D2 antagonist 35
O=C(CCCc1ccccc1)Nc1ccnn1C1CCN(Cc2ccc(Cl)cc2)CC1	D2 antagonist 35.4
Cc1cccc(C(=O)NCC(=O)OC(C)C(=O)Nc2ccc(Cl)cn2)c1 (stereo not given)	D2 antagonist 37.2
Cc1onc(-c2ccccc2Cl)c1C(=O)Nc1nnc(-c2cccc([N+](=O)[O-])c2)s1	none (no result: D2 ag-1, D2 antagonist, D2 PAM-2)
Cn1c(=O)c2sccc2n(CC(=O)NCCC2=CCCCC2)c1=O	none
COc1cccc(CNCc2cccn2-c2nnc(N3CCN(c4ccccc4)CC3)s2)c1	none (no result: D2 antagonist, D2 PAM-1, D2 ag-2)
CC(C)c1cnc2c(c1SCC(=O)Nc1ccc(OC(F)(F)F)cc1)c(=O)n(C)c(=O)n2C	none (no result: D2 antagonist, D2 PAM-1, D2 ag-2)
CN1CCN(S(=O)(=O)c2ccc(SCCOc3ccccc3)nc2)CC1	none
CSCCC(NS(=O)(=O)c1ccc(Cl)c(Cl)c1)C(=O)O (stereo not given)	none
CC(=O)Nc1ccc(NC(=O)CSCCc2ccccn2)cc1	D2 PAM-2 34.4
Cc1cccc(Cn2ncc(Cl)c(Cl)c2=O)c1	none
CCCNC(=O)c1ccc(OC)cc1OC	none
COc1ccc(/C=C/C(=O)Nc2cc(C(F)(F)F)ccc2Cl)cc1	D2 antagonist 32.0
CCCC1CCc2c(sc(NC(=O)OCC)c2C#N)C1 (stereo not given)	D2 PAM-2 34.0 (no result: D2 antagonist)
COc1ccc(NC(=O)C2=CC(c3ccc(C)cc3)=NS(=O)(=O)N2C)cc1OC	none
CCOC(=O)c1c(NC(=O)c2cc(=O)c3cc(Cl)ccc3o2)sc(C)c1C	none (no result: D2 antagonist, D2 PAM-1, D2 ag-2)
CC(/C=N/NC(=O)c1cccc(F)c1)=C\c1ccccc1	D2 antagonist 33.4
CCOCCc1nn2c(=O)cc(COC(=O)c3ccco3)nc2s1	none (no result: D2 antagonist, D2 PAM-1, D2 ag-2)
O=C(O)c1ccccc1SCC(=O)N1c2ccccc2Sc2ccccc21	D2 PAM-1 61.6, D2 ag-2 inconclusive
Cc1cc(C)cc(NC(=O)CSc2nc3nc(C)cc(C)c3c(=O)[nH]2)c1	D2 antagonist 35
Cc1ccc2c(c1)C1(C(=O)N2C)N2CC3(C)CN1CC(C)(C2)C3=O (stereo not given)	D2 PAM-2 33
Cc1cc(=O)oc2cc(OCC(O)CN3CCN(c4ccc(F)cc4)CC3)ccc12 (stereo not given)	D2 ag-1 73, D2 antagonist 76, D2 ag-2 inconclusive
O=C(NC1CCN(Cc2ccccc2)CC1)C1CCN(S(=O)(=O)c2ccc(Cl)cc2)CC1	D2 antagonist 33
Cc1ccc(NC(=O)CSc2nc(=O)n(CCCN3CCOCC3)c3c2CCCC3)cc1F	D2 antagonist 31
Cc1nc2ccccc2c(=O)n1/N=C/c1ccc(O)c(O)c1O	D2 ag-2 48
COc1cccc(-n2ccn(CC(=O)c3ccc(F)cc3)c(=O)c2=O)c1	none (no result: D2 antagonist, D2 PAM-1, D2 ag-2)
CCOc1ccc2nc(NC(=O)COC)sc2c1	D2 PAM-2 34
O=c1[nH]c(-[n+]2ccccc2)c(/C=N/NC([S-])=Nc2ccccc2)s1	D2 ag-1 30
